PubChem BioAssay (Tox21)
Inconclusive results are not listed. The source made the active and inactive calls. The call rests on the fitted dose curve; in most records, active means well fitted curve in the direction sought with a large enough effect in the repeat runs; inconclusive means weak or mixed curves; inactive means no such curve, though single readings can be large; an effect the other way counts as inactive or inconclusive.

What was measured:
[1] = qHTS RealTime-Glo MT Cell Viability Assay in HEK293 cells - 16 hour (AID 1224872); further: top concentration of the series differs between compounds; nearly all actives have a fitted effect of over 50% in size
In short: (§1)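 Assay medium contained NanoLuc luciferase plus cell-permeant prosubstrate, added with HEK293 cells at 600 cells/well. After 5 h at 37 C/5% CO2 compounds were added; plates stayed at 37 C for 40 h with serial luminescence reads.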

[2] = qHTS RealTime-Glo MT Cell Viability Assay in HepG2 cells - 8 hour (AID 1224873); further: nearly all actives have a fitted effect of over 55% in size
In short: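 HepG2 cells (600/well) mixed with RealTime-Glo MT reagent, settled 5 h at 37 C/5% CO2 before compound addition. Nonlytic NanoLuc luminescence from viable-cell prosubstrate reduction read repeatedly during 40 h treatment at 37 C.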

[3] = qHTS RealTime-Glo MT Cell Viability Assay in HEK293 cells - 40 hour (AID 1224874); conditions: RealTime-Glo luminescence; max response: active compounds read low; further: nearly all actives have a fitted effect of over 50% in size
In short: (§2)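 600 HEK293 cells per well, dispensed already mixed with RealTime-Glo MT reagents. Compound dosing came 5 h later. The same wells were read for luminescence at 0, 8, 16, 24, 32 and 40 h of exposure at 37 C.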

[4] = A CellTox Green Cytotoxicity Assay to monitor cytotoxicity in HEK293 cells - 24 hour (AID 1224875); further: series mostly up to about 77 µM; nearly all actives have a fitted effect of over 45% in size
In short: (§3)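 Dead-cell fluorescence measured kinetically: asymmetric cyanine dye, HEK293, 600 cells/well, 5 h settle, 23 nL cpd/DMSO, 37 C, reads 0–40 h every 8 h.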

[5] = A CellTox Green Cytotoxicity Assay to monitor cytotoxicity in HepG2 cells - 16 hour (AID 1224876); further: nearly all actives have a fitted effect of over 45% in size
In short: (§4)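 First, HepG2 cells (600/well) mixed with reagent were plated; second, after 5 h at 37 C they received compounds via pintool; third, fluorescence was measured at 0 h through 40 h at 8 h intervals.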

[6] = qHTS RealTime-Glo MT Cell Viability Assay in HepG2 cells - 32 hour (AID 1224877); further: nearly all actives have a fitted effect of over 55% in size
In short: (§5)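 qHTS, HepG2, 600 cells/well, RealTime-Glo (NanoLuc + prosubstrate) added with cells; 5 h preincubation; DMSO compound addition; 37 C; luminescence at 0/8/16/24/32/40 h.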

[7] = A CellTox Green Cytotoxicity Assay to monitor cytotoxicity in HepG2 cells - 24 hour (AID 1224878); further: nearly all actives have a fitted effect of over 45% in size
In short: as §4

[8] = A CellTox Green Cytotoxicity Assay to monitor cytotoxicity in HepG2 cells - 40 hour (AID 1224879); further: nearly all actives have a fitted effect of over 40% in size
In short: as §4

[9] = qHTS RealTime-Glo MT Cell Viability Assay in HEK293 cells - 0 hour (AID 1224880); further: top concentration of the series differs between compounds; nearly all actives have a fitted effect of over 45% in size
In short: as §2

[10] = A CellTox Green Cytotoxicity Assay to monitor cytotoxicity in HEK293 cells - 32 hour (AID 1224881); further: nearly all actives have a fitted effect of over 40% in size
In short: as §3

[11] = A CellTox Green Cytotoxicity Assay to monitor cytotoxicity in HepG2 cells - 0 hour (AID 1224882); further: nearly all actives have a fitted effect of over 35% in size
In short: as §4

[12] = A CellTox Green Cytotoxicity Assay to monitor cytotoxicity in HepG2 cells - 32 hour (AID 1224883); further: nearly all actives have a fitted effect of over 50% in size
In short: as §4

[13] = A CellTox Green Cytotoxicity Assay to monitor cytotoxicity in HEK293 cells - 8 hour (AID 1224884); further: nearly all actives have a fitted effect of over 35% in size
In short: as §3

[14] = qHTS RealTime-Glo MT Cell Viability Assay in HepG2 cells - 16 hour (AID 1224885); further: nearly all actives have a fitted effect of over 50% in size
In short: as §5

[15] = qHTS RealTime-Glo MT Cell Viability Assay in HEK293 cells - 24 hour (AID 1224886)
In short: as §1

[16] = qHTS RealTime-Glo MT Cell Viability Assay in HEK293 cells - 8 hour (AID 1224887)
In short: as §2

[17] = A CellTox Green Cytotoxicity Assay to monitor cytotoxicity in HEK293 cells - 16 hour (AID 1224888); further: nearly all actives have a fitted effect of over 35% in size
In short: as §3

[18] = qHTS RealTime-Glo MT Cell Viability Assay in HepG2 cells - 0 hour (AID 1224889); further: nearly all actives have a fitted effect of over 50% in size
In short: as §5

[19] = A CellTox Green Cytotoxicity Assay to monitor cytotoxicity in HepG2 cells - 8 hour (AID 1224890); further: nearly all actives have a fitted effect of over 45% in size
In short: as §4

[20] = qHTS assay to identify small molecule antagonists of the estrogen receptor alpha (ER-alpha) signaling pathway using the BG1 cell line in the presence of 0.1 nM 17-beta-estradiol - cell viability counter screen (AID 1259241); further: nearly all actives have a fitted effect of over 40% in size
In short: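 Measures cytotoxicity alongside the ER-alpha antagonist readout: VM7Luc4E2 cells, charcoal-stripped serum, 0.1 nM 17beta-estradiol final, 22 hr compound incubation at 37C, CellTiter-Fluor fluorescence.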
On the % scale 0 is the no-effect control and ±100 the full control effect.

O=c1c2ccccc2c(=O)c2c1cc(Cl)c1[nH]c3c([nH]c12)c(Cl)cc1c(=O)c2ccccc2c(=O)c13
inactive: Potency [1] | Potency [2] | max response [3] 12.8% | Potency [4] | Potency [5] | Potency [6] | Potency [7] | Potency [8] | Potency [9] | Potency [10] | Potency [11] | Potency [12] | Potency [13] | Potency [14] | Potency [15] | Potency [16] | Potency [17] | Potency [18] | Potency [19] | Potency [20]

CCn1cc[n+](C)c1 (tested in a mixture with another compound)
inactive: Potency [1] | Potency [2] | max response [3] -0.353% | Potency [4] | Potency [5] | Potency [6] | Potency [7] | Potency [8] | Potency [9] | Potency [10] | Potency [11] | Potency [12] | Potency [14] | Potency [15] | Potency [16] | Potency [17] | Potency [18] | Potency [19]

Clc1cc(Cl)c(-c2cc(Cl)c(Cl)cc2Cl)cc1Cl
inactive: Potency [1] | Potency [2] | max response [3] 1.25% | Potency [4] | Potency [5] | Potency [6] | Potency [7] | Potency [8] | Potency [9] | Potency [10] | Potency [11] | Potency [12] | Potency [14] | Potency [15] | Potency [16] | Potency [17] | Potency [18] | Potency [19]

O=C(Cl)c1ccccc1F
inactive: Potency [1] | Potency [2] | max response [3] -0.0017% | Potency [4] | Potency [5] | Potency [6] | Potency [7] | Potency [8] | Potency [9] | Potency [10] | Potency [11] | Potency [12] | Potency [13] | Potency [14] | Potency [15] | Potency [16] | Potency [17] | Potency [18] | Potency [19] | Potency [20]

C=CC(=C)C
inactive: Potency [1] | Potency [2] | max response [3] 8.63% | Potency [4] | Potency [5] | Potency [6] | Potency [7] | Potency [8] | Potency [9] | Potency [10] | Potency [11] | Potency [12] | Potency [13] | Potency [14] | Potency [15] | Potency [16] | Potency [18] | Potency [19] | Potency [20]

CN=C=O
inactive: Potency [1] | Potency [2] | max response [3] 8.4% | Potency [4] | Potency [5] | Potency [6] | Potency [7] | Potency [8] | Potency [9] | Potency [10] | Potency [11] | Potency [12] | Potency [13] | Potency [14] | Potency [15] | Potency [16] | Potency [17] | Potency [18] | Potency [19] | Potency [20]

CN(C)CCc1c[nH]c2ccccc12
inactive: Potency [1] | Potency [2] | max response [3] -4.01% | Potency [4] | Potency [5] | Potency [6] | Potency [7] | Potency [8] | Potency [9] | Potency [10] | Potency [11] | Potency [12] | Potency [13] | Potency [14] | Potency [15] | Potency [16] | Potency [18] | Potency [19] | Potency [20]

CC(=O)O.CC(=O)O.CC(=O)O.CC(=O)O.CC(=O)O.CC(=O)O.CC(=O)O.O.O.[Cr].[Cr].[Cr]
inactive: Potency [1] | Potency [2] | max response [3] 2.64% | Potency [4] | Potency [5] | Potency [6] | Potency [7] | Potency [8] | Potency [9] | Potency [10] | Potency [11] | Potency [12] | Potency [13] | Potency [14] | Potency [15] | Potency [16] | Potency [17] | Potency [18] | Potency [19] | Potency [20]

CC(Cc1ccc(OCC(=O)O)cc1)NCC(O)c1csc(C(F)(F)F)n1 (configuration not stated)
inactive: Potency [1] | Potency [2] | max response [3] -5.31% | Potency [4] | Potency [5] | Potency [6] | Potency [7] | Potency [8] | Potency [9] | Potency [10] | Potency [11] | Potency [12] | Potency [13] | Potency [14] | Potency [15] | Potency [16] | Potency [17] | Potency [19] | Potency [20]

O=C(O)[C@H](O)[C@@H](O)C(=O)O
inactive: Potency [1] | Potency [2] | max response [3] 5.57% | Potency [4] | Potency [5] | Potency [6] | Potency [7] | Potency [8] | Potency [9] | Potency [10] | Potency [11] | Potency [12] | Potency [13] | Potency [14] | Potency [15] | Potency [16] | Potency [17] | Potency [18] | Potency [19] | Potency [20]

CCN(CC)CCc1c[nH]c2ccccc12
inactive: Potency [1] | Potency [2] | max response [3] 6.8% | Potency [4] | Potency [5] | Potency [6] | Potency [7] | Potency [8] | Potency [9] | Potency [10] | Potency [11] | Potency [12] | Potency [13] | Potency [14] | Potency [15] | Potency [16] | Potency [17] | Potency [18] | Potency [19] | Potency [20]

CCOP(=O)(OCC)Oc1cc(C)nc(C(C)C)n1
inactive: Potency [1] | Potency [2] | max response [3] 1.52% | Potency [4] | Potency [5] | Potency [6] | Potency [7] | Potency [8] | Potency [9] | Potency [10] | Potency [11] | Potency [12] | Potency [13] | Potency [14] | Potency [15] | Potency [16] | Potency [17] | Potency [18] | Potency [19] | Potency [20]

CCCCn1cc[n+](C)c1.[Cl][Fe-]([Cl])([Cl])[Cl]
inactive: Potency [1] | Potency [2] | max response [3] 2.18% | Potency [4] | Potency [5] | Potency [6] | Potency [7] | Potency [8] | Potency [9] | Potency [10] | Potency [11] | Potency [12] | Potency [13] | Potency [14] | Potency [15] | Potency [16] | Potency [17] | Potency [18] | Potency [19]
